# Screening results deposited in PubChem BioAssay by several laboratories.
# Only some compounds are listed: those with a hit (about 2.7% of all), similar ones and a draw of the others.
# HIF-2a inh = blocks HIF-2a reporter activity | inhibition, % at 18.8 µM | 786-0 RCC cells HIF-2a reporter, luciferase luminescence, overnight | 360,000 tested, 0.72% active;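 active = inhibition of the luminescence signal of 40% or more relative to plate controls, in a single-dose primary screen at 18.75 µM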
# Peg3 promoter = Peg3 promoter activity inhibition; HeLa PEG-Prom luciferase reporter, luminescence, overnight; inhibition, % at 20 µM; 360,000 tested, 1.7% active; AID 588405;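 active = inhibition of at least 50% at 20 µM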
# TRPM1 prom inh = inhibitors of MITF-driven TRPM1 promoter in melanoma cells. 330,000 tested, 0.83% active. inhibition, % at 12.5 µM. SK-MEL-5 TRPM1 promoter luciferase, 24 h;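 active = mean inhibition across replicates of 60% or more, whatever share of single replicates reaches that level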
# Shn3 inh set2 = reduces Shn3 3'UTR luciferase signal in osteoblasts. Clone20 osteoblast Shn3 3'UTR firefly luciferase, 24 h. AID 588674. 360,000 tested, 0.52% active. inhibition, % at 12.5 µM;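 active = mean inhibition of at least 75% with every replicate also reaching 75%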
# KKLEB cytotox = counter-screen for CF NF-kB inhibitors: cytotoxicity; KKLEB CF airway cells viability, ATPlite luminescence, overnight; active compounds read low; cells stimulated with P. aeruginosa culture filtrate; activity change (cytotoxicity), % at 5 µM; 360,000 tested, 0.36% active; AID 602141;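 active = corrected activity change at or below -50% at 5 µM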
# CF NFkB block = inhibitors of cystic fibrosis induced NF-kB; 360,000 tested, 0.86% active; KKLEB NF-kB-GFP reporter, PAF-induced, GFP fluorescence overnight; inhibition, % at 5 µM;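 active = at least 50% inhibition at 5 µM, scaled per plate between neutral and stimulator controls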;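 note: PAF is a Pseudomonas aeruginosa culture filtrate used as stimulus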
# Mdm2 MdmX conf = confirmation of inhibitors of human Mdm2/MdmX interaction, set 2; shares compounds with HIF-2a inh; SaOS-2 split-luciferase Mdm2/MdmX complementation, luminescence; inhibition, % at 8 µM; 740 tested, 99% active;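 active = mean inhibition of the luminescence signal across two replicates at or above 26 percent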
# Target sequence (O15151 whole entry, looked up): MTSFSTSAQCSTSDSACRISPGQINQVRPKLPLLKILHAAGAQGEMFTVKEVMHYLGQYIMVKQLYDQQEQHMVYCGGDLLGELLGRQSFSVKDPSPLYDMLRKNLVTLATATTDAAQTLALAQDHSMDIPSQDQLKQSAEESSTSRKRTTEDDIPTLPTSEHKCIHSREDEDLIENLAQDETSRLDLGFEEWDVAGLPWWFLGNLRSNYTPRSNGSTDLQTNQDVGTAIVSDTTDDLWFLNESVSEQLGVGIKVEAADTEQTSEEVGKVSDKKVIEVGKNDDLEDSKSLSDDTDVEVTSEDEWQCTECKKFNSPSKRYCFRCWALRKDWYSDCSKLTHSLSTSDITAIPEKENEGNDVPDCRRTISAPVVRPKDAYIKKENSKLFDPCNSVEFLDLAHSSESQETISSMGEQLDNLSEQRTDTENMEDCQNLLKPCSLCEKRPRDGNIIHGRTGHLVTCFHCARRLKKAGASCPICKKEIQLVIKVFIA
# Target sequence (Q00987 whole entry, looked up): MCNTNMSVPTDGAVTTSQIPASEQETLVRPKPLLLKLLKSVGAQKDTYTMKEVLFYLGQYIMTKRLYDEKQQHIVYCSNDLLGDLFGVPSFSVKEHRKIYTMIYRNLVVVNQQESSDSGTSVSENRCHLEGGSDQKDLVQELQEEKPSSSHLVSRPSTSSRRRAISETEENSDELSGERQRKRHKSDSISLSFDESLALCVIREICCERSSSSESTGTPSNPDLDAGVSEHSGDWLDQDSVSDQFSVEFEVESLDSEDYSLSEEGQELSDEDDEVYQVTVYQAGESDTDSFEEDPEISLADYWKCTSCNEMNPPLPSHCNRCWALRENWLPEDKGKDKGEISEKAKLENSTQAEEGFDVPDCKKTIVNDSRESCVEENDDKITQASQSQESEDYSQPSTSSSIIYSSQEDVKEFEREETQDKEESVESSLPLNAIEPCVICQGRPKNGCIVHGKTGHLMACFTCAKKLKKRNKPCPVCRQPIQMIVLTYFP
# HIF-2a conf = confirmation of HIF-2a inhibitors; 1,800 tested, 56% active; 786-0 RCC cells, HIF-2a luciferase reporter luminescence, overnight; shares compounds with HIF-2a inh; inhibition, % at 18.8 µM;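 active = mean inhibition across four replicates of at least 40 percent at the single tested concentration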
# HIF-1a cs = counter-screen for HIF-2a inhibitors: HIF-1a inhibition in MiaPaCa-2 cells | shares compounds with HIF-2a inh | MiaPaCa-2 HIF-1a luciferase reporter, desferoxamine, overnight | 1,800 tested, 72% active | inhibition, % at 18.8 µM;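 active = mean inhibition of the reporter signal across four replicates at the single tested dose of 50% or more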
# A number is an active result; 0 = inactive; ? = inconclusive; - = no result given.
SMILES,HIF-2a inh,Peg3 promoter,TRPM1 prom inh,Shn3 inh set2,KKLEB cytotox,CF NFkB block,HIF-2a conf,HIF-1a cs,others
CCn1c2ccccc2c2cc(NC(=O)CSc3nnc(-c4ccc(OC)cc4)n3N)ccc21,41,0,0,0,0,0,0,0,
CC12CCC(=O)C=C1CCC1C2CCC2(C)C(C(=O)CO)CC(O)C12 (stereo unspecified),0,0,0,0,0,0,-,-,
CC1(c2ccccc2)CC(C)(C)N2C(=O)C3(C(C#N)=C(N)Oc4cc(O)ccc43)c3cccc1c32 (stereo unspecified),0,0,0,0,0,0,-,-,
COc1cc(NC(=O)c2n[nH]c(=O)c3ccccc23)cc(OC)c1,0,0,0,0,0,0,-,-,
CCCCC(NC(=O)CCc1c(C)c2cc3c4c(oc3c(C)c2oc1=O)CCCC4)C(=O)O (stereo unspecified),53,0,0,0,0,0,55,0,
COCCNC(=O)c1c[nH]c2ccc(S(=O)(=O)N3CCc4ccccc43)cc2c1=O,47,51,0,0,0,0,0,93,
Cc1cccc(C)c1NC(=O)C1(C)CN(S(C)(=O)=O)CC(=O)N1CCc1ccc(O)cc1 (stereo unspecified),0,-,-,-,-,-,-,-,
O=C1Nc2cccnc2N(C(=O)CCl)c2ccccc21,42,63,0,0,0,0,0,0,
COC(=O)C1=C(C)N(c2cc(C)cc(C)c2)/C(=C/c2ccc(O)cc2)C1=O,44,0,0,0,0,0,0,61,
CN(c1ccccc1)S(=O)(=O)c1ccc(NC(=O)c2nc(S(C)(=O)=O)ncc2Cl)cc1,65,111,100,99,0,108,99,94,Mdm2 MdmX conf=103
CC(C)(C)c1ccc(-c2noc(CCC(N)=O)n2)cc1,87,0,71,0,0,0,94,0,
Nc1ncnc2c1ncn2[C@@H]1O[C@H](C(=O)NCCCN2CCCC2=O)[C@@H](O)[C@H]1O,0,0,-,0,0,0,-,-,
O=C(c1cc(-c2ccccc2)nc2ccccc12)N1N=C(C(F)F)CC1(O)C(F)F (stereo unspecified),0,0,0,0,0,0,-,-,
Cc1cc(C(=O)Nc2ccc(CC(=O)O)cc2)c(C)o1,48.5,0,0,0,0,0,60.4,0,
CC1Sc2ccc(S(=O)(=O)N3CCC(C(=O)NCc4ccc(Cl)cc4)CC3)cc2NC1=O (stereo unspecified),0,0,0,0,0,0,-,-,
CC(C)(C)c1ccc(-c2noc(CCC(=O)NCC3CCCO3)n2)cc1 (stereo unspecified),80,0,84,0,0,0,95,0,
CCOC(=O)N1CCN(C(=O)C(C)N(c2ccc(Oc3ccccc3)cc2)S(C)(=O)=O)CC1 (stereo unspecified),0,0,0,0,0,0,-,-,
COc1cc(/C=C2\CC(C(C)(C)C)C/C(=C\c3cc(OC)c(OC)c(OC)c3)C2=O)cc(OC)c1OC (stereo unspecified),93.7,104.3,84.2,?,0,0,-,-,Mdm2 MdmX conf=101.7
Cc1ccccc1CS(=O)(=O)c1nnc([C@H](CC(C)C)NC(=O)OC(C)(C)C)o1,69.0,95.5,83.6,?,0,0,0,0,
O=C(OCc1cn([C@H]2CN(C(=O)C3CCCCC3)[C@@H](c3ccccc3)C[C@@H]2O)nn1)c1ccccc1,0,0,-,0,0,0,-,-,
OC[C@H]1O[C@@H](c2nc(-c3ccc(Br)cc3)no2)C[C@@H]1O,0,0,-,0,0,0,-,-,
CC(C)(C)NC(=O)CSc1ncnc2c1nnn2Cc1ccccc1Cl,48,0,0,0,0,0,0,0,
COCCNc1nc(Oc2cccc(F)c2)c2sccc2n1,0,0,-,0,0,0,-,-,
CCCCC(=O)NC(c1ccc(Cl)cc1Cl)c1ccc2cccnc2c1O (stereo unspecified),0,54,0,93,0,0,-,-,Mdm2 MdmX conf=85
ClC(Cl)(c1nnnn1-c1ccccc1)c1nnnn1-c1ccccc1,51.5,0,0,0,0,0,0,0,
SMILES,HIF-2a inh,Peg3 promoter,TRPM1 prom inh,Shn3 inh set2,KKLEB cytotox,CF NFkB block,HIF-2a conf,HIF-1a cs,others
CC(C)NC(=O)/C(C#N)=C/c1cccc(NC(=O)c2ccccc2Cl)c1,48,0,0,0,0,0,0,0,
CC(=O)OC(C)(C)/C=C/C(=O)[C@](C)(O)C1[C@H](O)C[C@@]2(C)C3CC=C4C(C=C(O[C@@H]5O[C@H](CO)[C@@H](O)[C@H](O)[C@H]5O)C(=O)C4(C)C)[C@]3(C)C(=O)C[C@]12C (stereo partly specified),45.8,57.5,0,0,-68.0,73.5,0,0,
Cc1ccc(OCCn2cc(C(=S)N3CCCC3)c3ccccc32)cc1C,0,0,0,0,0,0,-,-,Mdm2 MdmX conf=99.7
O=C1Nc2ccccc2-n2nnnc2C1N1CCc2ccccc2C1 (stereo unspecified),0,-,-,-,-,-,-,-,
CCc1nc2ccc(C(=O)N(C)C(C)C)cn2c1N(CC)Cc1cccc(Br)c1,0,0,-,0,0,0,-,-,
O=C(Nc1ccccc1)c1cc(C2CCCCN2C(=O)c2cccs2)on1 (stereo unspecified),0,0,-,0,0,0,-,-,
COCCN(C(=O)CCl)C(C(=O)NC1CCCCC1)c1ccccc1C (stereo unspecified),65.6,60.3,78.4,0,0,0,0,91.3,
CN(Cc1ccccc1)C(=O)Cn1nnc(-c2ccccc2)c1COc1ccc2ccccc2c1,0,0,-,0,0,0,-,-,
Cc1cc(OCC(=O)OCC(=O)N2CCCCC2)ccc1Cl,0,0,-,0,0,0,-,-,
CC(C)(C)c1ccc(-c2noc(CCC(=O)Nc3cccnc3)n2)cc1,92,0,79,0,0,0,96,0,
COc1ccc2nc(C)cc(SCC(=O)N/N=C/c3ccccc3)c2c1,0,0,0,0,0,0,-,-,
Cc1cccc(NC(=S)NNc2ncc(C(F)(F)F)cc2Cl)c1,50.4,0,0,0,0,0,57.0,0,
COC(=O)c1cc(=O)n(-c2ccc(F)cc2)c(=Nc2ccc(F)cc2)s1,53,93,0,0,0,0,66,91,
Cc1ccc(Cn2ccsc2=NC(=O)CCl)cc1,0,0,0,0,-92,94,-,-,Mdm2 MdmX conf=103
COC(=O)C(=C/C(C)=C/c1cccnc1)C(=O)OC,43.0,60.5,0,0,0,0,0,0,
CC(O)CNc1nc2sc3c(c2c(=O)n1CCc1ccccc1)CCCCC3 (stereo unspecified),0,0,0,0,0,0,-,-,
Cc1ccc(C(=O)OCC(=O)NCc2ccco2)cc1,0,0,0,0,0,0,-,-,
CCOc1ccc(OCc2cccc(C(=O)N3CCCCCC3)c2)cc1,44,0,0,0,0,0,0,0,
CC1C(=O)N(Cc2cn(CCC3OCCCO3)nn2)CCS(=O)(=O)N1Cc1ccc(-c2ccc(Cl)cc2)cc1 (stereo unspecified),0,0,-,0,0,0,-,-,
COC(=O)c1ccc(/C=C(\C#N)C(=O)NC(C)c2ccccc2)cc1 (stereo unspecified),67,104,81,0,0,77,48,105,
